As a reminder, the AC50 is the concentration giving half of the maximal activity seen.

The campaign covered roughly 16,000 compounds. About 5,100 (32%) were called active. Not shown: some 25% with an inconclusive outcome. This is one part of the list. A number with no mark means an inactive call. Calls come from the whole dose curve; as a rule, active = well fitted curve in the direction sought with a large enough effect; inconclusive = small, poorly fitted or top-dose-only effect, or effect the other way; inactive = no such curve, though single readings can be large or run the other way.
% is set by controls: 0 for no effect and ±100 for the full control effect.

Sequence of Cytochrome P450 3A4 (Homo sapiens) (P08684 whole entry, looked up): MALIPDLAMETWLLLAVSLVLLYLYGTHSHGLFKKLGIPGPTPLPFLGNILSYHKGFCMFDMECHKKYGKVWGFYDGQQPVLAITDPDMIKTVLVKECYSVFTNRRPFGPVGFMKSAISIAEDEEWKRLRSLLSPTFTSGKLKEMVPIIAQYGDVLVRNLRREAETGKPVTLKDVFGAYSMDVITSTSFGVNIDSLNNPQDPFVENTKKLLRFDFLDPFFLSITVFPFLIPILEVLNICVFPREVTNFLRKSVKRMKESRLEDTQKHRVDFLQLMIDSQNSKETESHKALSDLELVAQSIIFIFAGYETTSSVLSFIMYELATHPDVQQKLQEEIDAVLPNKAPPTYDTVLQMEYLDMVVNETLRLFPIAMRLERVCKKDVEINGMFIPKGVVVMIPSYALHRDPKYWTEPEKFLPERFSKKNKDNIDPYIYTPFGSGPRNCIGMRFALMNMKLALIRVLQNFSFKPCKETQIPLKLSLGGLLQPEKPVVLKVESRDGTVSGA

The assay addresses Cytochrome P450 3A4 (Homo sapiens) (UniProt P08684). As to the kind of experiment: Cytochrome panel assay with activity outcomes. The following applies: recombinant CYP, pro-luciferin dealkylation, luminescence, p450-cyp3a4; series mostly up to 57.1 µM; activity, negative = inhibition: at the top concentration. As for the experimental part: The P450 gene superfamily is involved in the metabolism and clearance of xenobiotics. This assay used various human CYP P450 isozymes to measure the dealkylation of various pro-luciferin substrates to luciferin. The luciferin is then measured by luminescence after the addition of a luciferase detection reagent. Pro-luciferin substrate concentration in the assay was equal to its KM for its CYP P450 isozyme. Inhibitors and some substrates limit the production of luciferin, and decrease measured luminescence.
NCGC Assay Protocol Summary:
1, Reagent, 2 uL, Isozyme and Pro-Luciferin
2, Library compounds, 23 nl, 40 uM to 0.24 nM dilution series
3, Controls, 23 nl, Isozyme specific inhibitor
4, Reagent, 2 uL, NADPH regeneration solution
5, Incubation time, 60 min, Isozyme specific temperature
6, Reagent, 4ul, Detection reagent
7, Incubation time, 20 min, Isozyme specific temperature
8, Detection, 1 sec, ViewLux luminescent read
The luciferase-based P450-GloTM Screening Systems were obtained from Promega (Madison, WI) for CYP 1A2 (V9770), CYP 2C9 (V9790), CYP2 C19 (V9880), CYP 2D6 (V9890), and CYP 3A4 Luciferin-PPXE (V9910) and were adapted for 1,536-well microplates and an automated protocol. The control compounds furafylline for 1A2 (F124), sulfaphenazole for CYP 2C9 (S0758), ketoconazole for CYP 2C19 (K1003), quinidine for 2D6 (Q3625), and ketoconazole for 3A4 (K1003) were purchased from Sigma Aldrich (St. Louis, MO). Recombinant P450 enzymes were obtained from baculovirus constructs expressed in insect cells (BD/Gentest).
Medium-binding white solid Kalypsys plates used. Mixtures kept on ice. 1A2: 10 nM 1A2, 100 uM Luc-ME, 100 mM KPO4; 2C9: 10 nM 2C9, 100 uM Luc-H, 25 mM KPO4; 2C19: 5 nM 2C19, 10 uM Luc-H EGE, 50 mM KPO4; 2D6: 5 nM 2D6, 30 uM Luc-ME EGE, 100 mM KPO4; 3A4: 10 nM, 25 uM Luc-PPXE. All amounts are reflected in their final concentration, working concentration is 2x.
NADPH regeneration solution: 1.3 mM NADP+, 3.3 mM glucose-6-phosphate, 3.3 mM MgCl2, 0.4 U/mL glucose-6-phosphate dehydrogenase for all isozymes, 200 mM KPO4 for 3A4. Mixture prepared at RT but kept on ice during automated run.
RT incubation in auxilliary plate hotel for 1A2, 2D6, and 3A4; 37C for 2C9 and 2C19.
Keywords: P450, CYP1A2, CYP2C19, CYP2C9, CYP2D6, CYP3A4, Luciferase, MLSMR, MLSCN, NIH Roadmap, qHTS, NCGC
Take `CN1CCCN(S(=O)(=O)c2ccc3c(c2)OCCO3)CC1`: the “activity, negative = inhibition” value is 5.66%.
Regarding `Cc1noc(C)c1C(=O)N1CCC2(CCN(Cc3nccs3)CC2)CC1`, the “activity, negative = inhibition” value is -15.6%.
Take `CCOC(=O)CC(NC(=O)c1ccco1)c1ccc(OC)cc1` (configuration not stated): the “activity, negative = inhibition” value was 13.6%.
The same measure, in the same setting: as for `O=C(ON=C1CCN(S(=O)(=O)c2ccccc2)CC1)c1ccccc1`, the figure is 2.57%.
For `O=P(O)(O)CCP(=O)(c1ccccc1)c1ccccc1`, the “activity, negative = inhibition” value is 14.1%.
With `CC(=O)N1CCN(C(=O)CC2OC(=O)c3ccccc32)CC1` (configuration not stated), the AC50 was 12.6 µM (active).
Turning to `O=C(c1cnccn1)N1CCC[C@@]2(CCN(Cc3ccncc3)C2)C1`, the concentration at half-maximal activity (AC50) is 15.8 µM (active).
Regarding `CCOc1ccc(NC(=O)c2oc3ccccc3c2NC(=O)CC)cc1`, the AC50 is 15.8 µM (active).
Regarding `CCn1c(=O)c2c(nc3n2CCS3)n(C)c1=O`, the “activity, negative = inhibition” value is -18.6%.
For `O=C(/C=C/c1ccc(Cl)cc1)NCCSc1ccccc1`, the “activity, negative = inhibition” value is 0.692%.
Still for that read-out and setting: the figure for `CCS(=O)(=O)N1CCC(C(=O)NCC2CCCO2)CC1` (configuration not stated) is 1.97%; for `COC(=O)c1[nH]c(C)c(/C(O)=C2\C(=O)C(=O)N(CCN(C)C)C2c2cccs2)c1C` (configuration not stated) it is -29.9%; for `Cc1ncc([N+](=O)[O-])n1CC(=O)NCc1ccccc1` it is 0.475%.
With `CCOc1cc(/C=C2/SC(=O)N(CC(=O)N3CCc4ccccc4C3)C2=O)ccc1OCC(=O)O`, the “activity, negative = inhibition” value is -11.9%.
Take `CCSc1nc2c(c(=O)[nH]1)C(c1ccccn1)C1=C(CC(C)(C)CC1=O)N2` (configuration not stated): the “activity, negative = inhibition” value was -27.4%.
In the case of `CCc1c(C)sc(NC(=O)OC)c1C(N)=O`, the “activity, negative = inhibition” value was 19.8%.
On to `O=C(N/N=C/c1ccncc1)c1cc2c(ccc3ccccc32)o1`, for which the AC50 was 1.41 µM (active).
Same read-out and setting: as for `CC(C)c1cccc2nc3c(c([Si](C)(C)C(C)(C)C)c12)Cn1c-3cccc1=O`, the figure is 12.6 µM (active).
For the molecule `COC(=O)CNC(=O)/C=C/c1ccc(OC)cc1`, the “activity, negative = inhibition” value was -5.5%.
Regarding `Cc1nn(C)c(Cl)c1NC(=O)OCc1ccc(Cl)cc1Cl`, the AC50 was 14.1 µM (active).
For `CNc1cc(-c2c(C)noc2C)ncn1`, the “activity, negative = inhibition” value is -3%.
Take `O=C(c1ccncc1)N1CCC2(CC1)CCN(c1ncccn1)CC2`: the “activity, negative = inhibition” value is -21.7%.
With `CC(C)n1nnnc1-c1cc(Cl)cc(Cl)c1`, the activity, negative = inhibition was 11.3% [at 2.29 µM].
Take `N#Cc1cccc(NC(=O)N2CCCC3(CCN(C(=O)c4ccco4)CC3)C2)c1`: the half-maximal activity concentration (AC50) is 5.01 µM (active).
Same read-out and setting: the figure for `CO[C@@H]1/C=C\O[C@@]2(C)Oc3c(C)c(O)c4c(c3C2=O)C(=N[C@H]2CC[C@H](O)O[C@@H]2C)C=C(NC(=O)/C(C)=C\C(=O)[C@@H]2C[C@@H]2[C@@H](O)[C@H](C)[C@@H](O)[C@H](C)[C@H](OC(C)=O)[C@@H]1C)C4=O` is 1.26 µM (active).
For the molecule `CN(C)/C=C/C(=O)c1ccc(Cl)cc1`, the “activity, negative = inhibition” value is -19.9%.
Take `COCCn1c(=O)c(-c2cccc(C#N)c2)nc2cnc(Oc3ccccc3)nc21`: the concentration at half-maximal activity (AC50) was 25.1 µM (active).
For the molecule `COCCCNC(=O)/C=C/c1ccc(Cl)cc1`, the “activity, negative = inhibition” value was -5.86%.
The same measure, in the same setting: the figure for `CC(=O)OC[C@H]1O[C@@H](O/N=C2/[C@H]3O[C@@H]3[C@@H](O)[C@H]3[C@H]2CCn2c(=O)n(-c4ccccc4)c(=O)n23)[C@H](OC(C)=O)[C@@H](OC(C)=O)[C@@H]1OC(C)=O` is -17.4% [at 11.4 µM].
In the case of `COC(=O)[C@H]1C[C@@H]1[C@H](NC(=O)c1cccnc1)c1ccccc1`, the concentration at half-maximal activity (AC50) is 5.01 µM (active).
Take `CC1=NN(c2ccccc2)C(=O)C1C(=O)c1ccc(Cl)cc1` (configuration not stated): the “activity, negative = inhibition” value is -25.5%.
Take `COc1cc(NC(=O)c2c(F)cccc2F)nc(OC)n1`: the “activity, negative = inhibition” value was -27.2%.
Consider `COc1cccc(-c2nc(NC3CC3)c3ccccc3n2)c1`, for which the half-maximal activity concentration (AC50) is 1.26 µM (active).
For `CC[N+](C)(CC)CCC[n+]1c(-c2ccccc2)c2cc(N)ccc2c2ccc(N)cc21`, the AC50 is 15.8 µM (active).
Consider `O=C(/C=C\c1ccc(O)c(O)c1)O[C@@H](Cc1ccc(O)c(O)c1)C(=O)O`, for which the “activity, negative = inhibition” value was -7.45%.
In the case of `CCn1c(SCc2ccc(C#N)cc2)nnc1-c1ccc(S(=O)(=O)N2CCCCC2)cc1`, the “activity, negative = inhibition” value was 16.3%.
With `CC#CCCCC(=O)Nc1ccc(C(=O)O)cc1`, the “activity, negative = inhibition” value was -7.69%.
`CCOc1c2ccc(C(=O)NCc3cc(C(F)(F)F)cc(C(F)(F)F)c3)cc2nn1C`: the concentration at half-maximal activity (AC50) is 12.6 µM (active).
As for `Cc1ccnn2cc3c(=O)n(C)c(=O)n(C)c3c12`, the “activity, negative = inhibition” value was -5.05%.
On to `S=C(NCc1ccco1)N1CCN(Cc2ccco2)CC1`, for which the activity, negative = inhibition is -5.09% [at 2.29 µM].
Turning to `COCCn1c(=O)c(CCc2ccccc2)nc2cnc(Oc3ccc(OC)cc3)nc21`, the AC50 is 3.16 µM (active).
In the case of `O=C1[C@H]2[C@H]3[C@H](O)[C@H](O)C/C(=N/OC[C@@H](O)COCc4ccco4)[C@@H]3CC[C@@H]2C(=O)N1Cc1ccccc1`, the AC50 is 3.16 µM (active).
As to `CCc1ccc(OCC(=O)NC(=S)Nc2ccc(F)cc2)c(Br)c1`, the activity, negative = inhibition was -0.136% [at 2.29 µM].
Turning to `CC(C)NC(=O)N1CC2(CCN(S(=O)(=O)c3ccccc3)CC2)C1`, the “activity, negative = inhibition” value was -13.8%.
In the case of `O=C(Oc1ccccc1)N1CCC2(CCCN(c3ccccn3)C2)CC1`, the concentration at half-maximal activity (AC50) was 25.1 µM (active).
`CCOc1[nH]n(-c2ccc(Cl)cc2)c(=O)c1C=Nc1ccc(Cl)cc1`: the “activity, negative = inhibition” value is -6.06%.
Turning to `CC(C)C(=O)C(C)(C)CCc1ccccn1`, the activity, negative = inhibition is -11% [at 11.4 µM].
Still for that read-out and setting: the figure for `Cc1cc2c(c(=O)o1)[C@H](O)[C@H]1O[C@@H]1C2=O` is -24.9% [at 11.4 µM]; for `Cc1ccccc1/C=N\NC(=O)c1csnn1` it is -24.9%.
With `COc1ccc(CNC(=O)Cc2csc(Nc3nc(=S)[nH]c4ccccc34)n2)cc1`, the AC50 is 1.26 µM (active).
As for `COc1ccccc1CNCC(O)(c1ccc(Cl)cc1)c1ccc(Cl)cc1`, the concentration at half-maximal activity (AC50) was 3.55 µM (active).
As for `COC(=O)c1sccc1-c1ccc(C(=O)Nc2cccnc2)o1`, the half-maximal activity concentration (AC50) was 14.1 µM (active).
